From PubChem BioAssay (Tox21)
Active and inactive are the calls of the source. Where a call stands in place of a potency, no number is given. Unless noted, calls come from the whole dose curve; as a rule, active = well fitted curve in the direction sought with a large enough effect in the repeat runs; inconclusive = weak or mixed curves; inactive = no such curve, though single readings can be large; an effect the other way counts as inactive or inconclusive.

Key:
[1] = qHTS assay for small molecule agonists of the p53 signaling pathway (AID 651631; calls by dose curve; note: nearly all actives have a fitted effect of over 15% in size; note: potency is the fitted concentration of half-maximal effect)
Summary of the method: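 Beta-lactamase reporter activity under p53 response elements was quantified in HCT-116 cells by FRET fluorescence, following 16 h incubation with test compounds at 37 °C and 2 h substrate development at room temperature.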

[2] = qHTS assay for small molecules that induce genotoxicity in human embryonic kidney cells expressing luciferase-tagged ATAD5 (AID 651632); note: nearly all actives have a fitted effect of over 15% in size; note: potency is the fitted concentration of half-maximal effect
Summary of the method: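 A rise in luciferase signal from ATAD5-tagged HEK293T cells marks genetic stress. Cells were exposed to compounds for 16 hr at 37C, 5% CO2, then luciferase was quantified after a 30 min room-temperature incubation with Amplite.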

[3] = qHTS assay for small molecule agonists of the p53 signaling pathway - cell viability (AID 651633; calls by dose curve; note: nearly all actives have a fitted effect of over 30% in size; note: potency is the fitted concentration of half-maximal effect)
Summary of the method: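 Viability counter-read: CellTiter-Glo luminescence (30 min, room temperature) in the same p53RE-bla plates. These plates had been exposed to compounds for 16 h at 37 C.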

[4] = qHTS assay for small molecules that induce genotoxicity in human embryonic kidney cells expressing luciferase-tagged ATAD5 - cell viability (AID 651634; calls by dose curve; note: nearly all actives have a fitted effect of over 25% in size; note: potency is the fitted concentration of half-maximal effect)
Summary of the method: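 Cytotoxicity counter-readout: after 15.5 hr compound treatment at 37C, live-cell protease activity in ATAD5-luciferase HEK293T cells measured by CellTiter-Fluor fluorescence, 30 min development at 37C.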

[5] = qHTS assay for small molecule disruptors of the mitochondrial membrane potential - cell viability (AID 720634; calls by dose curve;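 note: human HepG2 liver cancer cells; series mostly up to about 83 µM; nearly all actives have a fitted effect of over 20% in size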)
Summary of the method: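 Cytotoxicity was quantified from ATP content by CellTiter-Glo luminescence in the same wells as the MMP dye read-out. HepG2 (2,000 cells/well) were plated overnight and exposed to compounds for 1 hr at 37 C.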

[6] = qHTS assay to test for compound auto fluorescence at 590 nm (red) in HepG2 cells (AID 720674)
Summary of the method: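 Red autofluorescence (Ex/Em 540/590 nm, Rose Bengal sodium equivalents) was measured in HepG2 cells, 2,000 per well in MEM plus 10% FBS, plated overnight at 37 C. Readings were taken 1 hr after adding 23 nL compound or DMSO, at 37 C and 5% CO2.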

[7] = qHTS assay to test for compound auto fluorescence at 535 nm (green) in HepG2 cells (AID 720675)
[8] = qHTS assay to test for compound auto fluorescence at 460 nm (blue) in HEK293 cells (AID 720678)
Summary of the method: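 Measured: blue fluorescence (Ex 405/Em 460 nm) of compound-treated HEK293 cells, incubated overnight at 37C with 5% CO2 and scaled to triamterene equivalents.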

[9] = qHTS assay to test for compound auto fluorescence at 590 nm (red) in HEK293 cells (AID 720679)
Summary of the method: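 Using HEK293 cells at 2,000 per well, the screen added 23 nL of each compound after cell attachment and incubated overnight (37C, 5% CO2). The plate reader then captured red-label fluorescence, Ex/Em 540/590nm.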

[10] = qHTS assay to test for compound auto fluorescence at 535 nm (green) in HEK293 cells (AID 720680)
[11] = qHTS assay to test for compound auto fluorescence at 460 nm (blue) in HEK293 cell free culture (AID 720681)
Summary of the method: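 Blue fluorescence (Ex 405/Em 460 nm, triamterene-equivalent) was read immediately after pin transfer of compound or DMSO into medium (DMEM, 10% FBS) without cells.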

[12] = qHTS assay to test for compound auto fluorescence at 535 nm (green) in HEK293 cell free culture (AID 720682)
Summary of the method: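 Each library compound, or DMSO control, is added by pintool to medium alone, comprising DMEM and 10% FBS. Emission at 535 nm following 485 nm excitation is quantified against fluorescein.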

[13] = qHTS assay to test for compound auto fluorescence at 590 nm (red) in HEK293 cell free culture (AID 720683)
Summary of the method: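 Red-channel autofluorescence of compounds in culture medium (DMEM, 10% FBS), no cells, measured at 540/590 nm. Rose Bengal sodium is the reference fluorophore for equivalence.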

[14] = qHTS assay to test for compound auto fluorescence at 590 nm (red) in HepG2 cell free culture (AID 720684)
Summary of the method: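 Cell-free; medium MEM + 10% FBS; compound or DMSO added by pintool; read Ex 540/Em 590 nm; Rose Bengal sodium as red reference fluorophore.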

[15] = qHTS assay to test for compound auto fluorescence at 460 nm (blue) in HepG2 cell free culture (AID 720685)
Summary of the method: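 Cell-free plates of MEM plus 10% FBS received 23 nL compound or DMSO vehicle; blue-channel (405/460 nm) intensity scored against triamterene as reference fluorophore.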

[16] = qHTS assay to test for compound auto fluorescence at 535 nm (green) in HepG2 cell free culture (AID 720686)
[17] = qHTS assay to test for compound auto fluorescence at 460 nm (blue) in HepG2 cells (AID 720687)
Summary of the method: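 Blue-channel autofluorescence (Ex/Em 405/460 nm, triamterene-equivalent) was measured after 1 hr compound exposure at 37 C, 5% CO2. Cells were HepG2, plated overnight at 37 C in MEM plus 10% FBS.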

[18] = biological target: Glucocorticoid receptor (Homo sapiens) (UniProt P04150); test: qHTS assay to identify small molecule antagonists of the glucocorticoid receptor (GR) signaling pathway (AID 720692; active = well fitted inhibition curve with a large enough effect in the signal ratio in the repeat runs, not every such curve was filed as active; inconclusive = weak or mixed curves, or effect the other way; inactive = no such curve, though single readings can be large or run the other way; the % refers to the signal ratio)
Chain of Glucocorticoid receptor (Homo sapiens) (P04150 whole entry, looked up): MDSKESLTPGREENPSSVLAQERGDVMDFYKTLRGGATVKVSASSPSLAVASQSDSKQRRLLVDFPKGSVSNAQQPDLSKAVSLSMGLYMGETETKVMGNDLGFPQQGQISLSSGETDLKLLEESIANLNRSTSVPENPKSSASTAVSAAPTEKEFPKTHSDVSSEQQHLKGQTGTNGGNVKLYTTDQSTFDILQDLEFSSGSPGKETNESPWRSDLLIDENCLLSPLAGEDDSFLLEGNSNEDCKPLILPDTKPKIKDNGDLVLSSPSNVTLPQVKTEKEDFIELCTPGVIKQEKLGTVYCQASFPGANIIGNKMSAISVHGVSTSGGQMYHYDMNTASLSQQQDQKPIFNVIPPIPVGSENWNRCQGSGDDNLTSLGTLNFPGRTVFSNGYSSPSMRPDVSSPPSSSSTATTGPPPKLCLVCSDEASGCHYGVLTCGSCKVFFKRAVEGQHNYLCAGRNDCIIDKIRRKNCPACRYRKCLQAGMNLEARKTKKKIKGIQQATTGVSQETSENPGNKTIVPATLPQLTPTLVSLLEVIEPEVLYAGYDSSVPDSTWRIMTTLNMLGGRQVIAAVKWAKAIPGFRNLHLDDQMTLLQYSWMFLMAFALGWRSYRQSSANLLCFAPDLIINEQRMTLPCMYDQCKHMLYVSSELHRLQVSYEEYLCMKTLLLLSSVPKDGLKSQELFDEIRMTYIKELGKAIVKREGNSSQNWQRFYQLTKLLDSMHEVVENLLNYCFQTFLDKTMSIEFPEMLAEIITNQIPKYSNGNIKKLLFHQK
Summary of the method: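 Inhibition of dexamethasone-driven (5 nM final) beta-lactamase expression was measured in GRE-reporter HeLa cells over 18 h at 37C. Fluorescence was read after 2 h with the B/G FRET substrate at room temperature.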

[19] = biological target: Glucocorticoid receptor (Homo sapiens) (UniProt P04150); test: qHTS assay to identify small molecule agonists of the glucocorticoid receptor (GR) signaling pathway (AID 720691; active = well fitted activation curve with a large enough effect in the signal ratio in the repeat runs, not every such curve was filed as active; inconclusive = weak or mixed curves, or effect the other way; inactive = no such curve, though single readings can be large or run the other way; the % refers to the signal ratio; note: potency is the fitted concentration of half-maximal effect)
Summary of the method: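 Agonist-mode qHTS in HeLa cells stably expressing a glucocorticoid-response-element beta-lactamase reporter. Fluorescence intensity read with FRET substrate (2 h, room temperature) after 18 h compound treatment at 37 C.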

[20] = qHTS assay for small molecule disruptors of the mitochondrial membrane potential (AID 720635)
Summary of the method: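 Mitochondrial membrane potential tracked with Mito-MPS dye, red aggregates (ex 540/em 590 nm) against green monomers (ex 490/em 535 nm). Compound treatment 1 hr at 37C, dye 30 min in HepG2.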

| Structure (SMILES) | Potency [1] | Potency [2] | Potency [3] | Potency [4] | outcome [5] | outcome [6] | outcome [7] | Potency [8] | outcome [9] | outcome [10] | Potency [11] | outcome [12] | outcome [13] | outcome [14] | Potency [15] | outcome [16] | Potency [17] | Potency [18] | Potency [19] | Potency [20] |
| --- | --- | --- | --- | --- | --- | --- | --- | --- | --- | --- | --- | --- | --- | --- | --- | --- | --- | --- | --- | --- |
| O=P(O)(O)Oc1ccccc1 | inactive | inactive | inactive | inactive | inactive | inactive | inactive | inactive | inactive | inactive | inactive | inactive | inactive | inactive | inactive | inactive | inactive | inactive | – | – |
| CC1=C2[C@@H]([C@H](C)CC[C@H]2/C=C(\C)C(=O)O)[C@H](O)C1 | inactive | inactive | inactive | inactive | inactive | inactive | inactive | inactive | inactive | inactive | inactive | inactive | inactive | inactive | inactive | inactive | – | inactive | – | – |
| CNc1c2c(nn1C)CCCC2 | inactive | inactive | inactive | inactive | inactive | inactive | inactive | inactive | – | inactive | inactive | inactive | inactive | inactive | inactive | inactive | inactive | inactive | inactive | – |
| CS(=O)(=O)c1ccc([C@@H](C[C@H]2CCC(=O)C2)C(=O)Nc2cnccn2)cc1Cl | inactive | inactive | inactive | inactive | inactive | inactive | inactive | inactive | inactive | – | inactive | inactive | inactive | inactive | inactive | inactive | – | inactive | inactive | – |
| CCc1ccc(C)cc1 | inactive | inactive | inactive | inactive | inactive | inactive | inactive | inactive | inactive | inactive | inactive | inactive | inactive | inactive | inactive | – | – | inactive | inactive | – |
| CC[C@H]1OC(=O)[C@H](C)[C@@H](O[C@H]2C[C@@](C)(OC)[C@@H](O)[C@H](C)O2)[C@H](C)[C@@H](O[C@@H]2O[C@H](C)C[C@H](N(C)C)[C@H]2O)[C@](C)(O)C[C@@H](C)CN(C)[C@H](C)[C@@H](O)[C@]1(C)O | inactive | inactive | inactive | inactive | inactive | inactive | inactive | inactive | inactive | inactive | inactive | inactive | inactive | inactive | inactive | inactive | inactive | – | – | – |
| CCCCCCCC(=O)OCCCCCC | inactive | inactive | inactive | inactive | inactive | inactive | inactive | inactive | inactive | – | inactive | inactive | inactive | inactive | – | inactive | inactive | inactive | inactive | – |
| O=C(O)c1cccc(Oc2ccccc2)c1 | inactive | inactive | inactive | inactive | inactive | inactive | inactive | inactive | – | inactive | inactive | inactive | inactive | inactive | inactive | inactive | – | inactive | inactive | – |
| CC(=O)OCC(=O)[C@@]1(OC(C)=O)[C@@H](C)C[C@H]2[C@@H]3C[C@H](F)C4=CC(=O)C=C[C@]4(C)[C@@]3(F)[C@@H](O)C[C@@]21C | inactive | inactive | inactive | inactive | inactive | inactive | inactive | inactive | inactive | inactive | inactive | inactive | inactive | inactive | inactive | inactive | inactive | – | 0.0379 µM [inconclusive] (active) | – |
| CCCCCCCCCCCCCCCCCC(=O)OCC(CC)CCCC (stereo not given) | inactive | inactive | inactive | inactive | inactive | – | inactive | – | inactive | inactive | inactive | inactive | inactive | inactive | inactive | – | inactive | – | – | inactive |
| COC(=O)CC(C(C)=O)C(=O)OC (stereo not given) | inactive | inactive | inactive | inactive | inactive | inactive | inactive | inactive | inactive | inactive | inactive | inactive | inactive | inactive | inactive | inactive | inactive | inactive | inactive | – |
| Nc1nc2ccc(OC(F)(F)F)cc2s1 | 7.5 µM (active) | 11.9 µM (active) | inactive | inactive | inactive | inactive | inactive | inactive | inactive | – | inactive | inactive | inactive | inactive | inactive | inactive | inactive | – | inactive | – |
| Cc1ccc2nc(N)[nH]c(=O)c2c1Sc1ccncc1 | 2.66 µM (active) | inactive | 1.88 µM (active) | inactive | inactive | inactive | inactive | inactive | inactive | inactive | inactive | inactive | inactive | inactive | inactive | inactive | inactive | – | – | – |
| Nc1ccc(N=Nc2ccc(N)cc2)cc1 | inactive | 5.44 µM (active) | inactive | 27.3 µM (active) | inactive | inactive | inactive | inactive | inactive | inactive | inactive | inactive | inactive | inactive | – | inactive | inactive | – | – | – |
